The text below walks through data of PubChem BioAssay AID493122 (National Center for Advancing Translational Sciences (NCATS), 2011).

Activity calls are given as the source filed them. The rule behind the calls is not given here.

The assay is described as follows: Concentration response cycloheximide confirmation counterscreen for small molecule inhibitors of Shiga toxin. To be noted: protein synthesis reporter, cells; series mostly up to 76.6 µM. (The purpose of a counterscreen is to sort out artefacts and off-target activity.)
On to `CC1CCC/C=C/C2CC(O)CC2C(O)/C=C/C(=O)O1` (stereo unspecified), for which the outcome was inactive.

For `Cc1cc(C(=O)COC(=O)CNS(=O)(=O)c2ccc3ccccc3c2)c(C)n1-c1ccccc1`, the call was inactive.

`C=CCNC(=O)c1ccc(C)c(Br)c1`: the outcome was inactive.

On to `O=C(NC1CCCC1)c1cc(Cl)ccc1[N+](=O)[O-]`, for which the outcome was inactive.

`O=C(CC(c1ccccc1)c1cc(Cl)ccc1O)N1CCCC1` (stereo unspecified): the result was inactive.

Consider `O=C(Nc1ccccc1)c1ccc[nH]1`, for which the outcome was inactive.

In the case of `CN(C)S(=O)(=O)c1ccc(C(=O)OCC(=O)c2ccc3c(c2)NC(=O)CO3)cc1`, the compound was called inactive.

On to `COc1ccccc1CNC(=O)c1csc2c1CCCC2`, for which the outcome was inactive.

In the case of `CCOC(=O)C1(CCCc2ccccc2)CCN(C(=O)CCn2cncn2)CC1`, the outcome was inactive.

On to `CC(C)CNC(=O)c1noc2c1CCCC2`, for which the outcome was inactive.

As for `COc1ccc(C(C)(C)C)cc1NC(=O)c1ccc2c(c1)SC1=NS(=O)(=O)CCN12`, the call was inactive.

On to `CN(C(=O)c1ccc2c(=O)n3c(nc2c1)CCCCC3)c1ccccc1`, for which the result was inactive.

`CCn1c2ccccc2c2cc(NC(=O)c3cccc([N+](=O)[O-])c3)ccc21`: the compound was classed as inactive.

On to `CN(C)S(=O)(=O)c1ccc(C(=O)Nc2ccc(CN3CCCC3)cc2)cc1`, for which the result was inactive.

Regarding `Cc1cccc(NC(=O)CCN2C(=O)c3ccccc3S2(=O)=O)c1C`, the compound was classed as inactive.

On to `CC(=O)c1ccc(N2CCN(S(=O)(=O)c3ccc4c(c3)CC(C)N4C(C)=O)CC2)cc1` (stereo unspecified), for which the outcome was inactive.
